Active and inactive are the calls of the source.

This test deals with Luciferin 4-monooxygenase (Photinus pyralis) (UniProt P08659). The test can be described thus: firefly luciferase enzyme inhibitors, primary screen, biochemical, luminescence, purified enzyme, 2006 set (AID 1141).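 Further: cell-free assay with purified firefly luciferase at 100 ng per well in PBS; test concentration not given here.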 The following applies: SteadyGlo luminescence, 30 min, higher = more signal, called active from +8 up or from −8 down.
Luciferin 4-monooxygenase (Photinus pyralis), sequence (P08659 whole entry, looked up): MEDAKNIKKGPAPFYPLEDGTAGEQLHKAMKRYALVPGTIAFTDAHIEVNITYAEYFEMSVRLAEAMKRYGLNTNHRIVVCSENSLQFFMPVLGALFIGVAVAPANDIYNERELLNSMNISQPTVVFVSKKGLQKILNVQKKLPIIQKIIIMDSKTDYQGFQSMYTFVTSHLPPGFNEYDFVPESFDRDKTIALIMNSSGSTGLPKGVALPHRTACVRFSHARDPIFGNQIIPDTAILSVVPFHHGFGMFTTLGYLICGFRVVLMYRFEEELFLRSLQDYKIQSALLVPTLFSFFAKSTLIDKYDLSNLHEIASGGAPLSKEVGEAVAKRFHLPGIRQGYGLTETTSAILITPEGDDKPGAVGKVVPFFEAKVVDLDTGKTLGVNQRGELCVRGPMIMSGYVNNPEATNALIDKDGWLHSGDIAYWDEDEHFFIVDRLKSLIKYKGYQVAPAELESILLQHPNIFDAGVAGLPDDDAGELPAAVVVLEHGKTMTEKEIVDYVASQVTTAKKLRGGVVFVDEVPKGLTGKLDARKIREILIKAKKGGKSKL
For `CC(C)[C@@H](OCc1ccccc1)[C@H](C)C=NOC[C@@H](O)COCc1ccco1`, the z-score was 0.331 (inactive).

For `CC(C)(C)N1C(=O)[C@H]2[C@H]3[C@H](O)C=CC(=O)[C@@H]3CC[C@H]2C1=O`, the z-score is -0.753 (inactive). Consider `CCOC(=O)[C@H](CC(C)C)NC(=O)CCC1CC(OC(=O)NCc2cccc3ccccc23)CC2(CCCC(COC(=O)NCCOC)O2)O1` (stereo partly drawn), for which the z-score was 0.561 (inactive).

For the compound `Cc1ccc(S(=O)(=O)n2c3ccccc3c3nnc(C(=O)c4ccccc4)nc32)cc1`, the z-score is -4.76 (inactive). Turning to `CCN1C(=O)[C@H]2[C@H]3[C@H](O)[C@H](O)CC(=NOC[C@H]4O[C@H](c5ccccc5)C=C[C@@H]4Oc4ccc(OC)cc4)[C@@H]3CC[C@H]2C1=O`, the z-score is 0.468 (inactive).

Regarding `Cc1cc2c(c(=O)o1)[C@@H](O)[C@H]1O[C@H]1C2=O`, the z-score is 0.476 (inactive).

Take `C#CCCCON=C1C[C@@H](O)[C@@H](O)[C@@H]2[C@@H]3C(=O)N(c4cccc(Oc5ccccc5)c4)C(=O)[C@@H]3CC[C@H]12`: the z-score was 0.134 (inactive). Regarding `CC(CCN1CCc2nc(-c3ccccc3)c(-c3ccccc3)cc2C1)=NOC[C@@H](O)[C@H]1O[C@@H]2OC(C)(C)O[C@@H]2[C@H]1O`, the z-score was -0.116 (inactive).

`CC(CCN1CCc2nc(-c3ccccc3)c(-c3ccccc3)cc2C1)=NOC[C@@H](O)COCc1ccco1`: the z-score was -1.46 (inactive). `CSCC[C@@H]1NC(=O)CC=C[C@@H](C)COC(=O)[C@@H](C)COC1=O`: the z-score is -0.343 (inactive). As to `CC(=O)Nc1ccc([C@@H]2N[C@H](C(=O)O)CC[C@H]2C)cc1`, the z-score was -1.38 (inactive).

`C#CCCCON=C1[C@H]2CCn3c(=O)n(-c4ccccc4)c(=O)n3[C@H]2[C@H](O)[C@@H]2O[C@H]12`: the z-score was -1.32 (inactive).

Take `COC(=O)[C@@H]1CC[C@H](C)[C@@H](c2ccc(C)cc2)N1C(=O)c1ccc(C=NOC[C@@H](C)[C@H](OCc2ccccc2)C(C)C)cc1`: the z-score was -1.46 (inactive). On to `CCOC(=O)[C@H](Cc1ccccc1)NC(=O)CCC1CC(OC(=O)NCc2cccc3ccccc23)CC2(CCCC(COC(=O)NCCC(C)C)O2)O1` (stereo partly drawn), for which the z-score was 0.871 (inactive). Consider `C=CC[C@@H]1C=C[C@H](ON=C2[C@H]3CCn4c(=O)n(-c5ccccc5)c(=O)n4[C@H]3[C@H](O)[C@@H]3O[C@H]23)[C@@H](CO)O1`, for which the z-score was 0.845 (inactive). Consider `CCOC(=O)[C@H](CC(C)C)NC(=O)CCC1CC(OC(=O)NCc2cccc3ccccc23)CC2(CCCC(COC(=O)NCCOc3ccccc3)O2)O1` (stereo partly drawn), for which the z-score is 0.546 (inactive). For the compound `C[C@@H](c1ccccc1)N1C(=O)[C@H]2[C@H]3[C@H](O)[C@H](O)CC(=NOCc4ccccc4)[C@H]3CC[C@H]2C1=O`, the z-score was 0.0057 (inactive). In the case of `CCCNC(=O)OC[C@H]1O[C@H](CCON=C(C)CCN2CCc3nc(CC)c(CC)cc3C2)C=C[C@@H]1Oc1ccc(OC)cc1`, the z-score was -0.512 (inactive). The figure for `CCCNC(=O)OC[C@H]1O[C@H](CCON=C(C)C)C=C[C@@H]1Oc1ccc(OC)cc1` is -0.129 (inactive); for `CC(=O)O[C@H]1C2=CO[C@H](C)[C@H]3[C@H]4C5=C([C@H](O)[C@H]6O[C@H]6C5=O)[C@H](OC4C)[C@@]23C(=O)[C@@H]2O[C@@H]21` (stereo partly drawn) it is -0.413 (inactive). Turning to `C=CC[C@@H]1C=C[C@H](ON=C[C@@H](C)[C@H](OCc2ccccc2)C(C)C)[C@@H](CO)O1`, the z-score is 0.888 (inactive). `COC(=O)CC=C[C@@H](C)[C@@H](C=NOC(C)CN1CCCc2nc(C)c(C)cc21)OC` (stereo partly drawn): the z-score is 0.423 (inactive). On to `CC(CCN1CCCCc2nc(C)c(C)cc21)=NOC[C@@H](C)[C@H](OCc1ccccc1)C(C)C`, for which the z-score was -0.486 (inactive). As for `CON=C(C)CCC(=O)OC[C@H]1O[C@H](c2ccccc2)C=C[C@@H]1Oc1ccc(OC)cc1`, the z-score is 0.236 (inactive). The figure for `CON=CC[C@@H]1C=C[C@H](OC(C)=O)[C@@H](COC(C)=O)O1` is 0.218 (inactive); for `Cn1c(=O)n2n(c1=O)[C@H]1[C@H](O)[C@@H]3O[C@@H]3C(=O)[C@H]1CC2` it is -0.28 (inactive). Regarding `COc1ccc(COC(=O)NN=C2C[C@@H](O)[C@@H](O)[C@@H]3[C@@H]4C(=O)N(Cc5ccccc5)C(=O)[C@@H]4CC[C@H]23)cc1`, the z-score was 0.893 (inactive). Turning to `C#CCCCON=C1C[C@@H](O)[C@@H](O)[C@@H]2[C@@H]3C(=O)N(C(C)(C)C)C(=O)[C@@H]3CC[C@@H]12`, the z-score was 0.648 (inactive).

For the origin of these results see PubChem BioAssay.
